This is a sample that favours compounds with a hit; in the whole collection about 11% have one here.
Luciferase inh – Photinus pyralis luciferase inhibition. 76,000 tested, 2.5% active. purified P. pyralis luciferase, luminescence, biochemical. AID 1347043. Potency, µM (top dose mostly 115 µM), most hits filed as inhibitors; note: nearly all actives have a fitted effect of over 65% in size
Target sequence (P08659 whole entry, looked up): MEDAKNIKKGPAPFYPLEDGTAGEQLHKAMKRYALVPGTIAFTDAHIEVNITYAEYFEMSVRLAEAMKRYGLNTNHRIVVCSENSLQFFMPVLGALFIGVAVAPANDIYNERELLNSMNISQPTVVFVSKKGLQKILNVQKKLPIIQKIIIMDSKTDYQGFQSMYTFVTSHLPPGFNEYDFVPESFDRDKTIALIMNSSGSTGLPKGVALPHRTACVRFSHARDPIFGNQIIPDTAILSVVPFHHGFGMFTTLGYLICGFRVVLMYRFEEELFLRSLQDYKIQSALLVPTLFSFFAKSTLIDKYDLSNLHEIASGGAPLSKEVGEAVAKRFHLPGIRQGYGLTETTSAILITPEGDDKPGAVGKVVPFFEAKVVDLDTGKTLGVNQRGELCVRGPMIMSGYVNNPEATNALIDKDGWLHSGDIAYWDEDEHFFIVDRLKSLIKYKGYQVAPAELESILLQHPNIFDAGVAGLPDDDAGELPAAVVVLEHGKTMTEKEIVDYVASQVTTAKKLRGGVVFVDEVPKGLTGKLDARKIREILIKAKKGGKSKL
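Luminescence read by CCD imager after adding enzyme (10nM final) to wells holding compound, titrated in qHTS. Substrates 10uM each D-luciferin and ATP; buffer 50mM Tris acetate pH 7.5, 10mM Mg acetate, Tween-20, BSA.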
NIH3T3 tox – kills NIH 3T3 cells. NIH 3T3 viability, CellTiter-Glo ATP luminescence, 48-72 h. 94,000 tested, 4.3% active. Potency, µM (top dose mostly 96.7 µM), usual class: inhibitors; note: nearly all actives have a fitted effect of over 55% in size
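NIH 3T3 cells at 400 cells/well received 23 nL of compound by pintool and were incubated 48 or 72 h at 37 °C. Viability was read as ATP-coupled CellTiter-Glo luminescence.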
HEK cytotox – HEK 293 cell cytotoxicity; Potency, µM (top dose mostly 115 µM), usual class: inhibitors; 94,000 tested, 6.6% active; HEK 293 viability, ATP luminescence (CellTiter-Glo), 48-72 h; AID 1345083; note: nearly all actives have a fitted effect of over 60% in size
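CellTiter-Glo luminescence (cellular ATP) was read after 48 or 72 hr of compound exposure at 37 degree Celsius. Cells were HEK 293 plated at 250 cells/well.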
NPR1 antag – human Npr1 receptor antagonism; P16066; 76,000 tested, 1.6% active; HEK293 hNpr1 GloSensor cGMP, ANP-stimulated luminescence; Potency, µM (titrated, usually from 46.3 µM), hits mostly inhibitors; calls by dose curve; note: nearly all actives have a fitted effect of over 60% in size
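Compound pre-incubated 30 min at room temperature on GloSensor-loaded HEK293 cells stably carrying hNpr1 and the pGS-40F cGMP biosensor. Stimulation uses hNppA at 0.1 nM final; luminescence is taken at baseline and 20 min post-agonist.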
Numbers stand for hits; n = inactive; u = inconclusive; x = no result shown. Unless noted, calls come from the whole dose curve; as a rule, active = well fitted curve in the direction sought with a large enough effect; inconclusive = small, poorly fitted or top-dose-only effect, or another doubt; inactive = no such curve, though single readings can be large; an effect the other way counts as inactive or inconclusive.

SMILES	Luciferase inh	NIH3T3 tox	HEK cytotox	NPR1 antag
COc1ccc(CN2C[C@H](O)C[C@H]2c2nc(-c3cccc(C)c3)no2)c2ccccc12	20µM	79µM	100µM	n
CCN1c2cc(C(=O)Nc3ccc(C)c(F)c3)ccc2C(=O)N2CCCCCC21 (centres undefined)	n	40µM	u	n
CC(C)c1ccc(NC(=O)N[C@H]2CO[C@H]3[C@@H]2OC[C@H]3OC(=O)Nc2cccc(C(F)(F)F)c2)cc1	n	25.1µM	28.2µM	u
CC(C)CNC(=O)c1cn2cc(-c3ccccc3)sc2n1	x	u	71µM	x
Cc1ccc(-c2noc([C@@H]3C[C@H](NS(=O)(=O)Cc4ccccc4)CN3C)n2)cc1	n	79µM	100µM	n
COc1ccc2[nH]c3c(c2c1)CCN(C)C31CCN(C(=O)c2ccccc2)CC1	n	u	u	n
O=C(NCCc1ccc(Cl)cc1)c1nc2cccnc2n(Cc2ccccc2)c1=O	x	u	89.1µM	x
CCCc1ccc2oc(C(=O)N(C)Cc3snnc3C)c(C)c2c1	u	u	39.8µM	n
O=C(NCc1cccs1)c1noc(-c2ccc(F)cc2)n1	u	u	u	n
COc1cccc(CN2Cc3nc(-c4cc5ccccc5o4)ccc3OCC2=O)c1	n	u	79µM	n
CC(C)C(=O)NC1CCN(c2ccc3nnc(-c4ccccc4)n3n2)C1 (centres undefined)	x	n	n	x
COc1ccc(-c2noc(-c3nc(-c4cc(OC)c(OC)c(OC)c4)no3)n2)cc1	n	n	n	n
COCCNC(=O)C1CCCN1C(=O)c1cccc(-c2cccc(OC)c2)c1 (centres undefined)	x	n	u	x
COc1ccc(C(=O)NC[C@@H]2C=C(C)[C@H](CC(=O)O)C[C@H]2C(C)C)cc1	n	35µM	n	n
Cc1cc(C)cc(-c2ccc(CN3CCCC(NC(=O)c4ccccc4F)C3)cc2)c1 (centres undefined)	x	u	79µM	x
Cc1cc(=O)n(CC(=O)NCc2ccc(F)cc2)c(N2CCc3ccccc3C2)n1	n	u	44.7µM	n
Cn1ncc2c(C(=O)NCC(F)F)cc(-c3cccc(F)c3)nc21	x	u	56.2µM	x
Cc1ccc(CN2CC(O)CN(C(=O)OCc3ccccc3)CC2=O)cc1 (centres undefined)	x	n	u	x
COc1ccc(-c2[nH]nc3ncc(-c4ccccc4O)nc23)c(C)c1	n	u	28µM	n
c1ccc(CNc2cc3c(cn2)CN(Cc2cccnc2)CCN3)cc1	n	n	n	n
COC(=O)NC1CCN(C(=O)c2ccc(-c3ncccc3C#N)cc2)CC1	x	n	n	x
COC[C@@H]1[C@H](C(=O)NCCc2nc3ccccc3n2C)CCCN1C	x	n	n	x
CCOC(=O)c1cccc(NC(=O)c2ccc3c(c2)N(CC)C2CCCCN2C3=O)c1 (centres undefined)	n	40µM	40µM	n
Cc1ccc(-c2noc([C@@H]3C[C@@H](O)CN3Cc3ccccc3O)n2)cc1F	50µM	45µM	u	n
COc1cccc(CNC(=O)C2CCCN2Cc2ccc(-c3cncnc3)cc2)c1 (centres undefined)	x	u	n	x
SMILES	Luciferase inh	NIH3T3 tox	HEK cytotox	NPR1 antag
COCC1CN(Cc2ccc(C(C)C)cc2)CC12CCNCC2 (centres undefined)	n	u	44.7µM	n
COc1ccc(Nc2cnc3ccc(-c4ccccc4)nn23)cc1	u	u	70.8µM	n
Cc1cccc(-c2nc3ccc(C(=O)NCc4ccc(Cl)cc4)cc3o2)n1	x	n	n	x
Cc1ccccc1C(=O)NC1CCN(Cc2ccc(-c3ccsc3)cc2)C1 (centres undefined)	x	u	79µM	x
Cc1c(CN(C)Cc2cccc3ncccc23)c(=O)n(-c2ccccc2)n1C	n	n	n	n
O=C(c1ccccc1)N1CC2(CCCCN2Cc2cccnc2)Cc2ccccc21 (centres undefined)	x	n	u	x
CCC[C@H]1CN(Cc2c(C)noc2C)C[C@@H]1NC(=O)CN(C)C(N)=O	n	n	n	n
Cc1nn2c(c1-c1ccccc1Oc1ccccc1)N(C(=O)c1ccccc1)CCC2	n	45µM	56µM	n
COc1ccc(-c2cnc3n[nH]c(-c4sccc4C)c3n2)cc1OC	n	u	63µM	n
CCOC(=O)[C@H]1[C@@H](O)C(=O)N(Cc2ccccc2)C12CCN(C(=O)CC)CC2	x	u	n	x
CCc1ccccc1NC(=O)Cn1c(N2CCc3ccccc3C2)nc(C)cc1=O	n	17.8µM	u	u
CCCc1nnc(C[C@@H]2C[C@@H](C(C)C)[C@H](CN3CC[C@H](NC(C)=O)C3)C=C2C)o1	n	n	u	n
COCCn1c2c(c(=O)n1-c1ccccc1)CCN(C(=O)c1nc3ccccc3[nH]1)C2	n	89µM	n	n
O=C(NCc1cccc(Cl)c1)c1ccc2nnc(-c3cccc(C(F)(F)F)c3)n2c1	x	32µM	u	x
CNC(=O)c1cc(C2CC2)nc2onc(C3CCN(C(=O)c4ccncc4)C3)c12 (centres undefined)	x	n	n	x
O=C(NC1CCN(c2ccc3nnc(-c4ccccc4)n3n2)C1)c1ccccc1Cl (centres undefined)	x	31.6µM	35.5µM	x
Cc1cccc(C(=O)N2CC(N(Cc3ccccn3)S(C)(=O)=O)C2)c1	x	n	n	x
CCc1ccc(N2CC(c3noc(-c4cccc(OC)c4OC)n3)CC2=O)cc1 (centres undefined)	n	28.2µM	79.4µM	n
COCC(=O)NCc1cc2n(n1)CCCN(Cc1cc3ccccc3s1)C2	n	u	20µM	n
Cn1cnnc1-c1nn(C)c2c1CN(C(=O)CCc1nc3ccccc3s1)CC2	x	n	n	x
O=C(NCc1ccc(Cl)cc1)c1cn2cc(-c3ccccc3)sc2n1	x	n	u	x
Cc1[nH]c2c(c1C(=O)N1CCCC(CCc3ccc(F)cc3)C1)C(=O)CCC2 (centres undefined)	n	u	31.6µM	u
O=C(c1ccc(F)cc1)N1CCC(C(=O)N2CCC(N3CCOCC3=O)CC2)CC1	x	n	n	x
Cn1nc(CN2CCOCC2)c2c1CCN(C(=O)Nc1ccccc1)C2	x	n	n	x
O=C(NC1CCCC1)N1CCN(c2ccc3nnc(-c4ccccc4)n3n2)CC1	x	u	n	x
Cc1nn(-c2ccccc2)c2c1C(C)N(C1CCN(C(=O)Cc3ccc(F)cc3)CC1)C2=O (centres undefined)	x	u	50µM	x
Cc1cc(=O)n(CC(=O)Nc2ccc(Br)cc2F)c(N2CCC(C)CC2)n1	n	15.8µM	u	n
CCCc1nnc(C[C@@H]2C[C@@H](C(C)C)[C@H](CN3CCN(C(C)=O)CC3)C=C2C)o1	n	n	100µM	n
Cc1ccc(CNC[C@H]2O[C@H](Cc3cc(-c4ccc(F)cc4)on3)CC[C@@H]2O)cc1	n	31.6µM	39.8µM	n
CCc1nc2c(c(-c3ccc(O)cc3)n1)CN(C(=O)c1ccc(OC)cc1)CC2	x	n	u	x

High-throughput results: PubChem, National Center for Advancing Translational Sciences (NCATS)
